From PubChem BioAssay (NCI)
Where “and” joins values, the source holds several entries; their conditions need not be identical. Equal values may be shown once. About 79,000 compounds went through this panel and 15% of them were active in at least one assay; those are over-represented in the sample as a whole. Some compounds were tested as several samples or in several runs, with calls that do not always agree. Calls of active or inactive are those of the source. No stated cut-off is given here; in the data, active means growth inhibition above about 70%; inactive means the rest.

Experiments:
[1] = NCI Yeast Anticancer Drug Screen. Data for the rad50 strain (AID 155);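 further: 0% = growth of vehicle-only cultures of the same strain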; settings: S. cerevisiae rad50 strain growth inhibition; at 50.0 µM; stronger effect = higher value
In short: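 Compounds were tested on a yeast strain with an engineered DNA damage repair alteration; the reported value is growth inhibition normalised to vehicle treatment.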

[2] = NCI Yeast Anticancer Drug Screen. Data for the mec2-1 strain (AID 157); settings: S. cerevisiae mec2-1 strain, stronger effect = higher value
In short: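 Vehicle-treated cultures served as reference for growth inhibition of compound-exposed mec2-1 yeast.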

[3] = NCI Yeast Anticancer Drug Screen. Data for the sgs1 mgt1 strain (AID 161);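 further: 0% = growth of cultures given vehicle only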; settings: S. cerevisiae sgs1 mgt1 strain, stronger effect = higher value
In short: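 Test agents were incubated with a DNA-repair-mutant yeast strain. Growth was then read and compared against vehicle-treated controls.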

[4] = NCI Yeast Anticancer Drug Screen. Data for the bub3 strain (AID 167); settings: S. cerevisiae bub3 mutant strain, stronger effect = higher value
In short: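 Growth of a checkpoint-deficient yeast mutant is measured after compound exposure. Values represent inhibition relative to vehicle.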

[5] = NCI Yeast Anticancer Drug Screen. Data for the mlh1 rad18 strain (AID 175); settings: S. cerevisiae mlh1 rad18 strain growth inhibition, stronger effect = higher value
In short: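 Vehicle-treated cultures served as the reference for growth inhibition in a yeast strain carrying DNA damage repair alterations exposed to each compound.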

[6] = NCI Yeast Anticancer Drug Screen. Data for the cln2 rad14 strain (AID 165);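 further: 0% = growth equal to vehicle treated cultures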; settings: S. cerevisiae cln2 rad14 strain, stronger effect = higher value
In short: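 Each compound was tested on cln2 rad14 yeast. Inhibition of growth was calculated against vehicle-exposed controls.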

[7] = at 5.0 µM (retest, dose inferred, filed as 0.5)
[8] = at 50.0 µM (retest, dose inferred, filed as 5.0)

Measured: growth inhibition

O=[N+]([O-])c1ccc(NCS(=O)(=O)O)cc1
inactive: [1] 6.95% and -2% | [2]; at 50.0 µM -14.3% and -7.9% | [3]; at 50.0 µM -9.35% and 5.9% | [4]; at 50.0 µM 8.55% and -3.05% | [5]; at 50.0 µM 5.7% and 17.8%

Oc1c(C(Nc2ccccc2)c2ccccc2)ccc2cccnc12 (stereo not drawn)
inactive: [2]; [7] -2% | [3]; [7] -4% | [6]; [7] -4% | [4]; [7] -8% | [5]; [7] 0%
active: [2]; [8] 97% | [2]; at 50.0 µM 81.2% | [3]; [8] 94% | [3]; at 50.0 µM 99% | [6]; [8] 92% | [6]; at 50.0 µM 96.2% | [4]; [8] 94% | [4]; at 50.0 µM 84% | [5]; [8] 92% | [5]; at 50.0 µM 96%

O=S(=O)(O)NC1CCCCC1
inactive: [1] 29.4% and 4.8% | [2]; at 50.0 µM 16.2% and -1.15% | [3]; at 50.0 µM -7.7% and -4.9% | [4]; at 50.0 µM 11.4% and 10.1% | [5]; at 50.0 µM 11.8% and -9.45%

CC1(C)Nc2ccccc2C(c2ccccc2)=NC1=O
inactive: [1] -2.7% and 4.8% | [3]; at 50.0 µM -7% and 0.85% | [6]; at 50.0 µM -5.75% and -0.25% | [4]; at 50.0 µM -4.7% and -4.6% | [5]; at 50.0 µM 12.7% and 13.3%

CN=C(N)N/N=C(\C)c1ccc2c(c1)Cc1ccccc1-2
active: [2]; [8] 99% | [3]; [8] 96% | [3]; at 50.0 µM 84.2% | [6]; [8] 86% | [4]; [8] 95% | [4]; at 50.0 µM 81.5%
inactive: [2]; [7] 19% | [2]; at 50.0 µM 59.9% | [3]; [7] 51% | [6]; [7] 42% | [6]; at 50.0 µM 52.8% | [4]; [7] 48%

CCCCCCCCCCCCCCCC[N+](C)(C)C
active: [2]; [8] 87% | [2]; at 50.0 µM 93.1% | [3]; [7] 93% | [3]; [8] 97% | [6]; [7] 82% | [6]; [8] 97% | [4]; [7] 97% | [4]; [8] 96% | [5]; [8] 84% | [5]; at 50.0 µM 91.7%
inactive: [2]; [7] 45% | [5]; [7] 30%

CC/C(=N/NC(N)=O)C1=CCCCC1
inactive: [1] -5.6% and 3.4% | [2]; at 50.0 µM -3.7% and -0.85% | [3]; at 50.0 µM -1.5% and -15.2% | [6]; at 50.0 µM -35.5% and -33.9% | [5]; at 50.0 µM -0.4% and -14.7%

CC(/C=N/NC(N)=S)Cc1ccc(C(C)C)cc1 (stereo not drawn)
inactive: [2]; [7] 45%
active: [2]; [8] 74% | [2]; at 50.0 µM 92.5% | [3]; [7] 98% | [3]; [8] 97% | [6]; [7] 98% | [6]; [8] 98% | [4]; [7] 99% | [4]; [8] 97%

CC(O)(c1cccc(Cl)c1)C(c1ccccc1)c1ccccn1 (stereo not drawn)
active: [2]; at 50.0 µM 79.2% and 97.9% | [3]; at 50.0 µM 95% and 97.8% | [5]; at 50.0 µM 79.7% and 97%
46.8% (inactive) and 97.4% (active): [4]; at 50.0 µM
19.8% (inactive) and 92.2% (active): [6]; at 50.0 µM

CCOC(=O)C(NC(C)=O)C(C)=O (stereo not drawn)
inactive: [1] 32.5% and 10.9% | [2]; at 50.0 µM -7% and -5.65% | [3]; at 50.0 µM 13.1% and 8.85% | [4]; at 50.0 µM 1.55% and -3.15% | [5]; at 50.0 µM -5.85% and 11.9%

Clc1ccc(Cc2nc3ccccc3s2)cc1
inactive: [2]; [7] 33% | [3]; [7] 47% | [6]; [7] 16% | [4]; [7] 38% | [5]; [7] 29%
active: [2]; [8] 99% | [2]; at 50.0 µM 99.5% | [3]; [8] 99% | [3]; at 50.0 µM 99.5% | [6]; [8] 99% | [6]; at 50.0 µM 97.3% | [4]; [8] 99% | [4]; at 50.0 µM 99% | [5]; [8] 99% | [5]; at 50.0 µM 99.3%

O=C(O)c1cc(O)c(O)c(O)c1
inactive: [2]; at 50.0 µM -12.6% and -7.9% | [3]; at 50.0 µM 2.2% and 15.6% | [6]; at 50.0 µM 15.6% and -9.5% | [4]; at 50.0 µM 2.25% and 2.85% | [5]; at 50.0 µM 5.8% and 3%

C=C1C(=O)OC2CC3(C)CCCC(C)C3=CC12 (stereo not drawn)
active: [3]; at 50.0 µM 80% | [4]; at 50.0 µM 78.8%
inactive: [2]; [7] 10% | [2]; [8] 56% | [2]; at 50.0 µM 46.9% | [3]; [7] 15% | [3]; [8] 49% | [6]; [7] 7% | [6]; [8] 25% | [6]; at 50.0 µM 16.2% | [4]; [7] 14% | [4]; [8] 63% | [5]; [7] 14% | [5]; [8] 41% | [5]; at 50.0 µM 25%

Nc1c(O)nc[nH]c1=O
inactive: [1] 3.5% and -8.25% | [2]; at 50.0 µM -5.15% and -3.15% | [3]; at 50.0 µM -9% and -8.55% | [4]; at 50.0 µM 4.8% and -10.2% | [5]; at 50.0 µM -16.6% and -8.95%

NC(N)=N/N=C(/C=N/N=C(N)N)C(O)C(O)CO (stereo not drawn)
inactive: [1] -11% and -10.4% | [2]; at 50.0 µM -1.95% and -8.1% | [3]; at 50.0 µM -7.6% and 3.3% | [4]; at 50.0 µM -18.1% and -13.7% | [5]; at 50.0 µM -20.4% and -19.9%

COc1ccc(C(O)c2nccn2C)c(OC)c1 (stereo not drawn)
inactive: [1] -17.6% and -23.8% | [3]; at 50.0 µM -0.3% and -6.2% | [6]; at 50.0 µM 14.7% and 10.1% | [4]; at 50.0 µM 20.1% and 21% | [5]; at 50.0 µM 5.35% and -6.35%

CCC(=O)c1cc([N+](=O)[O-])c(Br)s1
active: [2]; [7] 99% | [2]; [8] 100% | [2]; at 50.0 µM 99.6% | [3]; [7] 100% | [3]; [8] 100% | [3]; at 50.0 µM 99.6% | [6]; [7] 99% | [6]; [8] 99% | [6]; at 50.0 µM 98.8% | [4]; [7] 100% | [4]; [8] 99% | [4]; at 50.0 µM 99.5% | [5]; [7] 99% | [5]; [8] 99% | [5]; at 50.0 µM 99.5%

O=C(O)CC(NC(=O)OCc1ccccc1)C(=O)O (stereo not drawn)
inactive: [1] -30.5% and -21.3% | [2]; at 50.0 µM -16.4% and 9.65% | [3]; at 50.0 µM -6.2% and 0.8% | [4]; at 50.0 µM 1.55% and 4.65% | [5]; at 50.0 µM -8.75% and -16.1%

O=C1CCSSCCC(=O)NCCN1
inactive: [2]; at 50.0 µM 8.6% and -3.25% | [3]; at 50.0 µM -5.75% and 5.55% | [6]; at 50.0 µM -2.5% and 14.3% | [4]; at 50.0 µM 6.65% and 29% | [5]; at 50.0 µM 16.2% and 0.4%

NCCCNCCSSC/C=C\CSSCCNCCCN
inactive: [2]; at 50.0 µM -15.6% and -4.85% | [3]; at 50.0 µM 1.8% and -15.3% | [6]; at 50.0 µM 1.15% and -16.8% | [4]; at 50.0 µM 7.85% and -2.3% | [5]; at 50.0 µM 11.3% and 1.45%

CC(C)(C)OC(=O)N1CCCC1C(=O)O (stereo not drawn)
inactive: [1] -2% and 4.9% | [2]; at 50.0 µM -22.3% and 2.55% | [3]; at 50.0 µM 3.05% and 3.8% | [4]; at 50.0 µM 11.6% and -5.25% | [5]; at 50.0 µM 2.45% and 4.55%
